Screening data (PubChem)
ABHD5 PLIN5 PPI = inhibitors of human ABHD5-perilipin-5 interaction | Q00G26+Q8WTS1 | Split G. princeps luciferase complementation, luminescence, 4 h | inhibition, % at 4 µM | 0.78% of 360,000 active | AID 602281;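 active = inhibition above the mean inhibition across every tested compound plus 3 SD, cut at about 22% in these data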;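 also: 0% = DMSO only wells and the 100% control is not disclosed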
Peg3 prom inh-1 = reduces Peg3 promoter-driven luciferase expression in HeLa; 1.7% of 360,000 active; HeLa PEG-Prom luciferase reporter, luminescence, overnight; inhibition, % at 20 µM;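 active = inhibition of at least 50% at 20 µM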
HIF-2a inh = inhibitors of HIF-2a | 786-0 RCC cells HIF-2a reporter, luciferase luminescence, overnight | AID 624352 | 0.72% of 360,000 active | inhibition, % at 18.8 µM;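 active = inhibition of the luminescence signal of 40% or more relative to plate controls, in a single-dose primary screen at 18.75 µM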
Mdm2 MdmX PPI = disrupts the human Mdm2-MdmX interaction. SaOS-2 split-luciferase Mdm2/MdmX complementation, luminescence. inhibition, % at 8 µM. 3% of 330,000 active. AID 485346. O15151+Q00987;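 active = inhibition of at least 50% at 8 µM in the primary screen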
Target sequence (O15151 whole entry, looked up): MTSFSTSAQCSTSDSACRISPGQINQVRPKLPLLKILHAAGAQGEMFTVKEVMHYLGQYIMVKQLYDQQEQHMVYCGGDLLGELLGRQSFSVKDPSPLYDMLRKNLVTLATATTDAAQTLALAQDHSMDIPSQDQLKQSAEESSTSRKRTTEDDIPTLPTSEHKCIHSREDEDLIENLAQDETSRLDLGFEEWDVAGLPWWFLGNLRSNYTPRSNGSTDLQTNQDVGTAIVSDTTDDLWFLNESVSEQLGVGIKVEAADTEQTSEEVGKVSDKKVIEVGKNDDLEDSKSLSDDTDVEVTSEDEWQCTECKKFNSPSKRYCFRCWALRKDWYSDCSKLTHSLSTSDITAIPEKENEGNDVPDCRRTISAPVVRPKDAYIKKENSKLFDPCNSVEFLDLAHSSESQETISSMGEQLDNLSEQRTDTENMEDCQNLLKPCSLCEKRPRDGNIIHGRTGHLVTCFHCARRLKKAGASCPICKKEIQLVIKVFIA
Target sequence (Q00987 whole entry, looked up): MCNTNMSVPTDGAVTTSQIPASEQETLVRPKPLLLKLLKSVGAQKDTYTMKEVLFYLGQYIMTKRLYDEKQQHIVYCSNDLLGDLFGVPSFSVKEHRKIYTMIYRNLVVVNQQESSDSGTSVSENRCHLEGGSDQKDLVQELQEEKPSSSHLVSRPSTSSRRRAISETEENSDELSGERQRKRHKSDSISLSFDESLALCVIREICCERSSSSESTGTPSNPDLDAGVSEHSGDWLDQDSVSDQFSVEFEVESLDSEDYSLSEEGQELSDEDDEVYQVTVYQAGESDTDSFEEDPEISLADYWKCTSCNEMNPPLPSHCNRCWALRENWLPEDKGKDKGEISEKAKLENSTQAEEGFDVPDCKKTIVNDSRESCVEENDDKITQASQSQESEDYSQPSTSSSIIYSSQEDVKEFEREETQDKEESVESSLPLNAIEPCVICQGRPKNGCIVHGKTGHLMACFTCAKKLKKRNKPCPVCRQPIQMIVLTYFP
KKLEB cytotox = counter-screen for CF NF-kB inhibitors: cytotoxicity | KKLEB CF airway cells viability, ATPlite luminescence, overnight; hits give low values; cells stimulated with P. aeruginosa culture filtrate | activity change (cytotoxicity), % at 5 µM | 0.36% of 360,000 active;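 active = corrected activity change at or below -50% at 5 µM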
CF NFkB block = blocks PAF-induced NF-kB reporter in cystic fibrosis cells | KKLEB NF-kB-GFP reporter, GFP fluorescence overnight | inhibition, % at 5 µM | 0.86% of 360,000 active | AID 588850;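 active = at least 50% inhibition at 5 µM, scaled per plate between neutral and stimulator controls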;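 also: PAF is a Pseudomonas aeruginosa culture filtrate used as stimulus; plate controls were PAF-stimulated DMSO wells for no effect and unstimulated DMSO wells for full effect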
Mdm2 MdmX conf = human Mdm2/MdmX binding inhibition, confirmed; shares compounds with Mdm2 MdmX PPI; 55% of 10,000 active; AID 489028; inhibition, % at 8 µM; luminescent assay
Full FLuc ctr = inhibits full-length luciferase, flagging false Mdm2/MdmX hits; 77% of 6,200 active; inhibition, % at 8 µM; SaOS-2 full-length luciferase counterscreen, luminescence; shares compounds with Mdm2 MdmX PPI;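 active = mean inhibition at 8 µM reaching about 37%, which flags the compound as non-specific, limit read from the data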;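 also: p53-null SaOS-2 cells with luciferase driven by a doxycycline-inducible promoter; compound on cells about two nights before reading with doxycycline added after day one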
Peg3 prom inh-2 = confirmation of Peg3 promoter inhibitors; shares compounds with Peg3 prom inh-1; HeLa PEG-Prom luciferase reporter, luminescence, overnight; inhibition, % at 20 µM; 84% of 1,300 active; AID 602417;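 active = at 20 µM dose, 40% or more inhibition averaged across four replicates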
CF NFkB inh conf = CF NF-kB inhibition confirmation, single concentration; AID 602472; KKLEB CF airway cells, PAF-induced NF-kB-GFP fluorescence, overnight; 64% of 1,300 active; inhibition, % at 5 µM; shares compounds with CF NFkB block;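 also: stimulus PAF is a Pseudomonas aeruginosa filtrate and not platelet activating factor; plate controls were DMSO wells with stimulus for no effect and unstimulated DMSO wells for full effect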
ABHD5 PLIN5 conf = confirmation of human ABHD5-PLIN5 interaction inhibitors; AID 651612; biochemical ABHD5-PLIN5 interaction, luminescence; inhibition, % at 4 µM; 67% of 2,200 active; shares compounds with ABHD5 PLIN5 PPI; in the data active = inhibition above about 23%;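 also: 0% = DMSO vehicle wells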
HNF4 counter = counter-screen for ABHD5-PLIN5 inhibitors: HNF4 split-luciferase; HNF4 dimerization, luminescence, biochemical; AID 651674; shares compounds with ABHD5 PLIN5 PPI; inhibition, % at 4 µM; 77% of 2,200 active;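 active = mean inhibition across replicate wells exceeding the computed hit threshold, cut at about 13% in these data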;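 also: light from luciferase halves that rejoin when HNF4 fusion proteins dimerize; 0% = DMSO only wells and the 100% control is not given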
* hit, by the source's call; . = no result shown; ! = not active in a repeat. A selection: hits, their analogues and other compounds. The true share with any hit is near 4.6%. Rule as the data show it, unless noted: active = inhibition above about 40%; inactive = the rest.

SMILES | ABHD5 PLIN5 PPI | Peg3 prom inh-1 | HIF-2a inh | Mdm2 MdmX PPI | KKLEB cytotox | CF NFkB block | Mdm2 MdmX conf | Full FLuc ctr | ABHD5 PLIN5 conf | HNF4 counter | others
CC(C)N1CCC(=NNC(=O)c2cccs2)CC1 | 11 | -1 | -6 | 10 | 12 | -19 | . | . | . | .
C[C@H](NC(=O)c1nc[nH]c1C(=O)N(C)CCO)c1ccccc1 | -2 | 6 | 8 | . | -27 | 0 | . | . | . | .
COc1ccc(-n2cc(-c3ccccc3)c3c(N4CC(C)OC(C)C4)ncnc32)cc1 (stereo not drawn) | -7 | 64* | 28 | 64* | -16 | 82* | 50* | 84* | . | . | CF NFkB inh conf=72*
CCOc1cc(/C=C2\CN(C)C/C(=C\c3ccc(O)c(OCC)c3)C2=O)ccc1O | 78* | 103* | 92* | 100* | -9 | 63* | 100* | 14 | 97* | 88*
NS(=O)(=O)c1ccc(CCNS(=O)(=O)c2ccc(Cl)s2)cc1 | 6 | 13 | 3 | -2 | 6 | -14 | . | . | . | .
CCN(CC)C(=O)Cn1cc(C(=O)C(=O)Nc2ccc3c(c2)OCO3)c2ccccc21 | 5 | -69 | -83 | . | -1 | 26 | . | . | . | .
C#CC[N+](C)(C)CCCCCCCCCCCC | 23* | 87* | 39 | 84* | -43 | 46 | 80* | 37* | 16 | 6
CN(C)c1ccc(N=Nc2nc3ccccc3n2C)cc1 | 34* | 104* | 17 | 60* | -82* | -19 | 49* | 46* | 26* | 46* | Peg3 prom inh-2=88*
CC1(C(=O)O)CCCN(C(=O)c2ccc(OC(F)F)cc2)C1 (stereo not drawn) | 5 | -6 | 4 | . | -7 | 5 | . | . | . | .
COc1ccc(OC)c(C2/C(=C(/O)c3ccccc3)C(=O)C(=O)N2Cc2ccco2)c1 (stereo not drawn) | 5 | 4 | 5 | -4 | -1 | 13 | . | . | . | .
Cc1ccc2nc(N(CCCN(C)C)C(=O)c3cc(-c4cccs4)nc4ccccc34)sc2c1 | 25* | 107* | -1 | 96* | -14 | 33 | 46* | 37* | 14 | 1
Cc1ccc(CSCc2nc3ccccc3[nH]2)cc1 | -1 | -45 | -133 | . | 17 | 10 | . | . | . | .
O=C(CSc1nc2[nH]ncc2c(=O)n1-c1ccccc1)NCCc1ccccc1 | -1 | 1 | 8 | 12 | 3 | -4 | . | . | . | .
Cc1ccc(N(C(=O)c2csnn2)C(C(=O)NC2CCCCC2)c2cccnc2)cc1 (stereo not drawn) | 0 | -6 | 19 | 21 | 0 | 3 | . | . | . | .
CCCCNC1C(CC)C(CCC)C(C#N)(C#N)C1(C#N)C#N (stereo not drawn) | 29* | 27 | 17 | 61* | -31 | 81* | 31 | 56* | 64* | 53*
CC1=NOC(=O)/C1=C/c1ccc(-c2ccc(Cl)cc2)o1 | 33* | 102* | -114 | 100* | -1 | -46 | 48* | 17 | 99* | 107*
CCCc1ccc(C2C3=C(CC(C)(C)CC3=O)NC3=C2C(=O)c2ccccc23)cc1 (stereo not drawn) | 42* | 56* | -16 | 76* | -10 | -1 | -2 | . | 66* | 75*
CCN1CCN(Cc2ccc(NC(=O)c3ccc(C)c(/C=C/c4cnc(Nc5cc(N6CCNCC6)nc(C)n5)cn4)c3)cc2C(F)(F)F)CC1 | 28* | 96* | 1 | 88* | -8 | 76*! | 55* | 37* | 36* | 5
CC1=NNC(=O)/C1=C\c1cn(-c2ccccc2)nc1-c1cccs1 | 37* | 115* | 94* | 83* | -25 | 112* | 56* | 26 | 100* | 102*
COc1ccc(OC)c(S(=O)(=O)Nc2cccc3c(O)cccc23)c1 | 0 | 25 | 15 | 31 | 3 | -6 | . | . | . | .
O=C1CN(C(=O)CN2CCN(S(=O)(=O)c3ccccc3)CC2)c2ccccc2N1 | 7 | 0 | 3 | . | 4 | -5 | . | . | . | .
CN(C)CCOc1ccc(-c2c(-c3ccccc3)sc3ccccc23)cc1 | 29* | 100* | 24 | 100* | -89* | 82* | 30 | . | 18 | -4
CCN(Cc1ccccc1)S(=O)(=O)c1ccc(C(=O)N(CCCN(C)C)c2nc3cc4c(cc3s2)OCCO4)cc1 | 17 | 53* | -42 | 78* | -3 | -10 | 38 | 77* | . | . | Peg3 prom inh-2=72*
Cc1cc(Cl)ccc1NC(=O)CN(C)C1=NS(=O)(=O)c2ccccc21 | 3 | 9 | 7 | 30 | 15 | -11 | . | . | . | .
O=C(c1ccc(Cl)cc1)C(CN1CCCC1)c1ccccc1 (stereo not drawn) | 48* | 76* | 37 | 71* | -60* | 69* | 34 | . | 53* | 103*
SMILES | ABHD5 PLIN5 PPI | Peg3 prom inh-1 | HIF-2a inh | Mdm2 MdmX PPI | KKLEB cytotox | CF NFkB block | Mdm2 MdmX conf | Full FLuc ctr | ABHD5 PLIN5 conf | HNF4 counter | others
Cc1ccc(-c2csc(NC(=O)C[n+]3cc(-c4ccc(C)cc4)n4c3CCC4)n2)cc1 | 25* | -23 | -71 | 56* | -7 | -4 | 12 | . | 10 | 3
O=C(O)c1cccc(S(=O)(=O)Nc2ccc([N+](=O)[O-])cc2O)c1 | 6 | 4 | 18 | 4 | 2 | -2 | . | . | . | .
COc1cc(/C=C(\C#N)C(=O)NC2CCCCC2C)ccc1OS(=O)(=O)c1ccc(C)cc1 (stereo not drawn) | 38* | 12 | 32 | 100* | -26 | 32 | 38 | . | 67* | 49*
O=C(O)C(CCc1ccccc1)N1CCOCC1 (stereo not drawn) | 1 | 1 | 15 | . | -5 | 7 | . | . | . | .
COc1ccc(NC(=S)N2CCC3CC2c2c(Cl)cccc23)c(OC)c1 (stereo not drawn) | 0 | 1 | 11 | . | -18 | 22 | . | . | . | .
O=C(NCCc1ccccc1)c1ccc2c(c1)S(=O)(=O)c1cc(Cl)ccc1C2=O | -3 | 17 | 9 | 11 | -6 | 12 | . | . | . | .
COc1ccc(C(=O)N2CCCC(c3cc(C(=O)NCc4ccc(F)cc4)no3)C2)cc1 (stereo not drawn) | 9 | 6 | 18 | . | -4 | -7 | . | . | . | .
CCCNC(=O)C1(C)CCCN(C(=O)c2cc(C)nn2C(C)(C)C)C1 (stereo not drawn) | 4 | -12 | 4 | . | -3 | 5 | . | . | . | .
